Measurements reported in the supplement of paper PMC11732987, “Enantioselective OTUD7B fragment discovery through chemoproteomics screening and high-throughput optimisation” (Communications Chemistry, 2025).

Assays:
Assay in all cases: log2 ratio of Biotin-Ahx-Ub-VS probe labelling (fragment/DMSO); higher = less target engagement (more negative = stronger competition), active = hit call of the paper (q ≤ 0.05, log2 ratio ≤ -1)
Details in all cases: compound concentration: 200 uM; treatment time: 3 h
ALG13 = molecular target: T1, ALG13 (UniProt Q9NP73)
T1 sequence (whole entry): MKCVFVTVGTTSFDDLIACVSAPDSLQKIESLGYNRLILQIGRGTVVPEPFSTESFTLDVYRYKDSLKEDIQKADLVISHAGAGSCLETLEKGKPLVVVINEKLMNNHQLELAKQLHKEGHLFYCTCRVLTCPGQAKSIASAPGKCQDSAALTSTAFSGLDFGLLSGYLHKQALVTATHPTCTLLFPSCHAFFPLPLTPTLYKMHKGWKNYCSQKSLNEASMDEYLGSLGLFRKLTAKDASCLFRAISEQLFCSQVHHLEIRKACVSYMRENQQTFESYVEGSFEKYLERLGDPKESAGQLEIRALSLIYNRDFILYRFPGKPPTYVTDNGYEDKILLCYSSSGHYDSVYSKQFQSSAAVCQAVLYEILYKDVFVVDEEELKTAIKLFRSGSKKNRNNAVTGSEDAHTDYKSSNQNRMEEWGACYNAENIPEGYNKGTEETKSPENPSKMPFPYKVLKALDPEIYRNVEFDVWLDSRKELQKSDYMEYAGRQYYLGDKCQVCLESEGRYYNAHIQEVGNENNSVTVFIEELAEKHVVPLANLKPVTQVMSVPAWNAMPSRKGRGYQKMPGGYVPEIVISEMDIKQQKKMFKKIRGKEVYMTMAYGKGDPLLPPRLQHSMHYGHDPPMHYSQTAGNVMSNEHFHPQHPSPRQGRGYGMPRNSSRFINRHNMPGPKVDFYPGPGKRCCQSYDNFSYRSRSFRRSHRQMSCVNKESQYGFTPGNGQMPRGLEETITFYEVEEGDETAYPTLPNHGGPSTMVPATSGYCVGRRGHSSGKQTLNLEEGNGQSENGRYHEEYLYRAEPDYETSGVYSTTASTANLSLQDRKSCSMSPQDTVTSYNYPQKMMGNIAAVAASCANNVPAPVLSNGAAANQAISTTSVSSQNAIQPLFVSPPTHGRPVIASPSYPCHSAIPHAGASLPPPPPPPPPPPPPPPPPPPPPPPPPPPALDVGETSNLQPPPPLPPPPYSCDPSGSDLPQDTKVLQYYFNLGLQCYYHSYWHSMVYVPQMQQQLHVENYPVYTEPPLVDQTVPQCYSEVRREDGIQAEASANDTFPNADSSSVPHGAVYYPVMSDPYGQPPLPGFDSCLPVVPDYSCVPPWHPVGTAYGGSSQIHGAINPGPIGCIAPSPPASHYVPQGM
Summary of the method: (§1)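 HEK293T lysate, 495 µg per sample in Tris/CHAPS/IGEPAL buffer with protease inhibitors, was treated in triplicate with fragment at 200 µM or vehicle for 3 h and then with Biotin-Ahx-Ub-VS at 0.5 µM final for 1 h. Labelled DUBs were NeutrAvidin-enriched, digested with LysC and trypsin, and run by diaPASEF LC-MS/MS. Spectronaut label-free quantities were global-median-normalised, and values are average log2 fragment/vehicle ratios by unpaired t-test on proteins with ≥2 unique peptides.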

ATXN3 = ATXN3 (UniProt P54252)
Summary of the method: as §1

BAP1 = molecular target: T2, BAP1 (UniProt Q92560)
T2 sequence (whole entry): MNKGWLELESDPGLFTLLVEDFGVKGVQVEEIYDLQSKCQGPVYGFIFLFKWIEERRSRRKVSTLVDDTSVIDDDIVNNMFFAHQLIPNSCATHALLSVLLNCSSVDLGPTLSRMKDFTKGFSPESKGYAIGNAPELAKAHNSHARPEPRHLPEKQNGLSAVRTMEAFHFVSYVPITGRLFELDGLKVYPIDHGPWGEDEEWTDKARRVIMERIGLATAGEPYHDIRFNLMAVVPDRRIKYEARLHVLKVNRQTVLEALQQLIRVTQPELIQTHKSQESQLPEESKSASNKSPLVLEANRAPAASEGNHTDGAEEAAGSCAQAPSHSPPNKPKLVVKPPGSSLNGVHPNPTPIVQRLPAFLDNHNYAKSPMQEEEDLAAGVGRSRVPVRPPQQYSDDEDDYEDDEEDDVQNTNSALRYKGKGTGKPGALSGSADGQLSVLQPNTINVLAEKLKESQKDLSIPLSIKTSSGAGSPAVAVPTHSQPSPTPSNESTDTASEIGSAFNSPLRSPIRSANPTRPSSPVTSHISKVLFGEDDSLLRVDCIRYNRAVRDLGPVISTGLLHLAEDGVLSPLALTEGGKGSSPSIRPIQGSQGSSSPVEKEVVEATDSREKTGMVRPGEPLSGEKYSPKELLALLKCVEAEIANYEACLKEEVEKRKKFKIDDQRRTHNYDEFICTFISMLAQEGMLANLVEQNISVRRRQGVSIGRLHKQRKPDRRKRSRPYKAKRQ
Summary of the method: as §1

EIF3F = EIF3F (UniProt O00303)
Summary of the method: as §1

EIF3H = EIF3H (UniProt O15372)
Summary of the method: as §1

FAM105A = molecular target: T3, FAM105A (UniProt Q9NUU6)
T3 sequence (whole entry): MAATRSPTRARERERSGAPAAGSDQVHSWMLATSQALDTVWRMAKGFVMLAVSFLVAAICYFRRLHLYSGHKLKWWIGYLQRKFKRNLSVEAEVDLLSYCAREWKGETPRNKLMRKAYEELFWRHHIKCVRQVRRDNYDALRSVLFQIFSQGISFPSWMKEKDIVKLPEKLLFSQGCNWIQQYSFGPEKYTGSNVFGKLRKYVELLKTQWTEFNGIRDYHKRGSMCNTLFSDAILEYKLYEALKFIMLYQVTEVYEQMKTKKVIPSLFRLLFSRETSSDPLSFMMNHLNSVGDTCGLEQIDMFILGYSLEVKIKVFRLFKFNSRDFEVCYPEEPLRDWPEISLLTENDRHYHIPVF
Summary of the method: as §1

OTUB1 = OTUB1 (UniProt Q96FW1)
Summary of the method: as §1

OTUD4 = molecular target: T4, OTUD4 (UniProt Q01804)
T4 sequence (whole entry): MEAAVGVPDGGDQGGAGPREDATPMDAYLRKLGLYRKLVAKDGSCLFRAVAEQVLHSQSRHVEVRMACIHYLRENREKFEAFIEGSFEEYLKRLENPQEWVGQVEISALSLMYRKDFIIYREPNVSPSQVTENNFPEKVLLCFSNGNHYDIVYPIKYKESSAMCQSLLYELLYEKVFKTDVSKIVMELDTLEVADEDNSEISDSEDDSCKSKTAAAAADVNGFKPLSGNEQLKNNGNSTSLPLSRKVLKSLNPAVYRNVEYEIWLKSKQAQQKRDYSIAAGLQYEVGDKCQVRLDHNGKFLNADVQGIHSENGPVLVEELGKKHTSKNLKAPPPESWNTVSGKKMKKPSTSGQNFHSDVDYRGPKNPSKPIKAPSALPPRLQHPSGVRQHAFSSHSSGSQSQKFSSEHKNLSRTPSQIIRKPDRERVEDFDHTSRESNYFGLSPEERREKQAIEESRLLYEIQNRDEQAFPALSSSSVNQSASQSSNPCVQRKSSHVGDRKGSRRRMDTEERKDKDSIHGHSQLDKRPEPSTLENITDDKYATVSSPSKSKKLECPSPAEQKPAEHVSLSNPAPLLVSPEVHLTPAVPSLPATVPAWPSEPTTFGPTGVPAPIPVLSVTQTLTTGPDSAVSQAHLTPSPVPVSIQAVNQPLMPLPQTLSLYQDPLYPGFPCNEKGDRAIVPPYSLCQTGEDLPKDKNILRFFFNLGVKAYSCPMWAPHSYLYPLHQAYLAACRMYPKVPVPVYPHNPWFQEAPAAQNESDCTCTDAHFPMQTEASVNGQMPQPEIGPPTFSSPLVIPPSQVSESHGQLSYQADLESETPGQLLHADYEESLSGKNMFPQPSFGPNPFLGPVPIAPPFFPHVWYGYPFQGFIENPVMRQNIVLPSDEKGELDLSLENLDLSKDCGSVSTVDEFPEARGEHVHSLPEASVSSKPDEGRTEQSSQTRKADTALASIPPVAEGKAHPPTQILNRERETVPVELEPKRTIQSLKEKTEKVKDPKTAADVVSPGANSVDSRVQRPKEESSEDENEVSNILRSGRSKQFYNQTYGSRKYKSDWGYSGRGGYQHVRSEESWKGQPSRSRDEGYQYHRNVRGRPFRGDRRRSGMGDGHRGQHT
Summary of the method: as §1

OTUD5 = molecular target: T5, OTUD5 (UniProt Q96G74)
T5 sequence (whole entry): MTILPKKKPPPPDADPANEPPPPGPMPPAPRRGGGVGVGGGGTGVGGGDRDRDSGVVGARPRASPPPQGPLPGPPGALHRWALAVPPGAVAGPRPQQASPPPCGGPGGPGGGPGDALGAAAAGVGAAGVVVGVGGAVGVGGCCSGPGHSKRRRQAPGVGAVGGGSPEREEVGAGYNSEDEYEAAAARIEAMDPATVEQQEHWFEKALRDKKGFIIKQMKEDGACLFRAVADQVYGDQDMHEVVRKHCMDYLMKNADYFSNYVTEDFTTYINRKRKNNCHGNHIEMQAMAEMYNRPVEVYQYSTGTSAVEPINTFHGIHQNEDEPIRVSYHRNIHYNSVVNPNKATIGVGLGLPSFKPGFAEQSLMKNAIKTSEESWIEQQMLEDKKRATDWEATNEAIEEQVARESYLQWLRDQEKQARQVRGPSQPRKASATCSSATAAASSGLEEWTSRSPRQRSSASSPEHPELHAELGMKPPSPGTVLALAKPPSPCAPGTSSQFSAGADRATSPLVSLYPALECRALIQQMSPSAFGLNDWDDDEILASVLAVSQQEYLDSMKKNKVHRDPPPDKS
Summary of the method: as §1

Measured: log2 ratio of Biotin-Ahx-Ub-VS probe labelling

OTUB1, sequence (Q96FW1 whole entry): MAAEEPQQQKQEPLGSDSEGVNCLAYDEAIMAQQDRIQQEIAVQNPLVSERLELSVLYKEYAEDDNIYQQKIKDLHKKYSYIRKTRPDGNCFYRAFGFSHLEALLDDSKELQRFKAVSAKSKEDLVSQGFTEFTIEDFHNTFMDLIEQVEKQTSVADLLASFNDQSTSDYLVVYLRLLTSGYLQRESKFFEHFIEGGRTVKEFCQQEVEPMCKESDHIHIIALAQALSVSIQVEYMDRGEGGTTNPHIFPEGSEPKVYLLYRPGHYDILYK
ATXN3, sequence (P54252 whole entry): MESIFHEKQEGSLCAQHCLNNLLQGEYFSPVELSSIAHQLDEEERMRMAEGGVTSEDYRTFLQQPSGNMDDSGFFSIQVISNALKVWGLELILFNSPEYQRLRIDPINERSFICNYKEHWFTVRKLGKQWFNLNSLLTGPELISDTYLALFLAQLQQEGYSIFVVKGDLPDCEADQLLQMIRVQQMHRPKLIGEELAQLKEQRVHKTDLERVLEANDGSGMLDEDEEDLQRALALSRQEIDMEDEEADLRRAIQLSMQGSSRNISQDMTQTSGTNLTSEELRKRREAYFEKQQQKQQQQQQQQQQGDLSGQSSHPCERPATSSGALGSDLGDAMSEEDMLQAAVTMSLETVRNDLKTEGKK
EIF3F, sequence (O00303 whole entry): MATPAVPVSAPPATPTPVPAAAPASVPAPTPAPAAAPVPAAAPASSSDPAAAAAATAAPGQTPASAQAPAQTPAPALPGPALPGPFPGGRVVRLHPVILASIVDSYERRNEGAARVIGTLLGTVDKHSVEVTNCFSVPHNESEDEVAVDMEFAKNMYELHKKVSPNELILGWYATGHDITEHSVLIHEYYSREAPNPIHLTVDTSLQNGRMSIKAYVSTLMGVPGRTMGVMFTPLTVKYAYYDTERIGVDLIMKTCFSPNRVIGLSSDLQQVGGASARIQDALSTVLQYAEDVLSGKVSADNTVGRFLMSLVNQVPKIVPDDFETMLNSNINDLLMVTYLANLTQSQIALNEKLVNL
EIF3H, sequence (O15372 whole entry): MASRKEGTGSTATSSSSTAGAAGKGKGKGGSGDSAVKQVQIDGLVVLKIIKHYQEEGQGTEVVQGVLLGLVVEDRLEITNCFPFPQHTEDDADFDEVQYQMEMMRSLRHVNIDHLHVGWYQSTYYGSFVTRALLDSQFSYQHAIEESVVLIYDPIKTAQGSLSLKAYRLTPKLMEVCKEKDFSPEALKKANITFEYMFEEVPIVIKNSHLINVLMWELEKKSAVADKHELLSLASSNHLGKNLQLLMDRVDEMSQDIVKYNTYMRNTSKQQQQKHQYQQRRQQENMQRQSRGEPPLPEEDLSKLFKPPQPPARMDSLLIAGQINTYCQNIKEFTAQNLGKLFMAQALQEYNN

CS(=O)(=O)c1ccc(CNC(=O)CCl)cc1
active: BAP1 -3.17
inactive: ALG13 -0.0665 | ATXN3 -0.381 | EIF3F -0.177 | EIF3H -0.0369 | FAM105A -0.0581 | OTUB1 -0.0582 | OTUD4 -0.317 | OTUD5 -0.368
